# Bioassay records: PubChem, several laboratories
# This is a sample that favours compounds with a hit; in the whole collection about 1.8% have one here.
# MsrA inh: inhibitors of bovine MsrA; inhibition, % at 15.5 µM; 360,000 compounds, 0.75% hits; purified bovine MsrA, absorbance read-out; AID 651718;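 also: 0% = vehicle wells with enzyme and 100% = reference inhibitor wells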
# GC-B act: GC-B (human) receptor activation; HEK293-GC-B cells, CNP EC30, cGMP TR-FRET; 0% at EC30 CNP, 100% saturating CNP; AID 1920062; 370,000 compounds, 0.11% hits; P20594; activation, % at 10 µM;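 active = activation at 10 µM reaching about 35% in either raw or pattern-adjusted values, limit read from the data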
# m5-HT2A agonist: agonists of mouse serotonin 5-HT2A receptor (HTR2A) | CHO-K1 mHTR2A beta-arrestin complementation, luminescence; percent of 30 µM serotonin response | P35363 | 360,000 compounds, 0.66% hits | AID 624169 | activation, % at 7.6 µM;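 active = activation above a run cutoff, the mean activation of all tested compounds plus 3 SD, cut at about 14% in these data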;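 also: 0% = plate median of compound wells and 100% = 30 µM serotonin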
# Target sequence (P35363 whole entry, looked up): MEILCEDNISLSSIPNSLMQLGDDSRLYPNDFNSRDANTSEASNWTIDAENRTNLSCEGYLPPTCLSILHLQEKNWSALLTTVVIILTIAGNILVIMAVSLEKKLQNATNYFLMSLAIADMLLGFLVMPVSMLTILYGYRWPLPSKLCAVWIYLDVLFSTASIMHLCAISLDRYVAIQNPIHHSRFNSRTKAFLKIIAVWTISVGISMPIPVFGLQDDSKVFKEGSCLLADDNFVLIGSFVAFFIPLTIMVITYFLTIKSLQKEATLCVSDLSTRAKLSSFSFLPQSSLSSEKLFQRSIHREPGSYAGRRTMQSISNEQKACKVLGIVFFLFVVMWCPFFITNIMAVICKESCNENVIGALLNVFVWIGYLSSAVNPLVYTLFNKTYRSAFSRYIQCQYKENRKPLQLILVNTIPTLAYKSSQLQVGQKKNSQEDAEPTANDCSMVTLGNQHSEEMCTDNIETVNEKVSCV
# GC-A act: GC-A (human) enzyme activation. P16066. HEK293 GC-A cells, cGMP TR-FRET, EC30 ANP; 0% at EC30 ANP, 100% saturating ANP. activation, % at 10 µM. 370,000 compounds, 0.14% hits; in the data active = activation above about 40%
# bovine MsrA act: activates bovine MsrA enzyme; purified bovine MsrA, absorbance read-out; 360,000 compounds, 0.3% hits; activation, % at 10.6 µM; in the data active = activation above about 7.5%;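 also: 0% = vehicle and 100% = reference activator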
# MsrA conf: confirmation of bovine MsrA inhibitors. shares compounds with MsrA inh. purified bovine MsrA, absorbance read-out. inhibition, % at 15.5 µM. 2,300 compounds, 41% hits. AID 651822;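 also: coupled to thioredoxin reductase with NADPH and selenocystamine and DMSO as substrate; 0% = vehicle only and 100% = full effect of reference inhibitor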
# Starred values were filed as active, the others as inactive; x = no result given. Rule as the data show it, unless noted: active = inhibition above about 4.5%; inactive = the rest.
SMILES,MsrA inh,GC-B act,m5-HT2A agonist,GC-A act,bovine MsrA act,MsrA conf
O=C(C1=C(c2ccccc2)C(=O)c2ccccc2C1=O)c1ccccc1,71.6*,-6.7,-5.6,-16.6,-1.1,58.7*
CCN(CC)CCCNc1nc(N)c([N+](=O)[O-])c(NCCO)n1,5.1*,-7.2,1.7,-3.0,-2.7,4.9*
COc1ccc(S(=O)(=O)Nc2cc(Sc3ncn[nH]3)c(O)c3ccccc23)cc1,63.6*,-7.4,x,3.1,x,-0.1
Cc1cc(NC(=O)c2ccc(F)cc2)n(CCOC(=O)c2ccc(F)cc2)n1,-0.4,0.9,6.0,-3.1,-6.8,x
O=C(CSc1nnc(-c2ccc(Cl)cc2)n1-c1ccccc1)Nc1ccc(Oc2ccccc2)cc1,x,13.7,x,0.9,x,x
O=C1CC(N2CCN(Cc3ccccc3)CC2)C(=O)N1 (stereo not given),0.9,3.7,-1.0,-0.6,-3.6,x
CCCOc1c(OC)cccc1C1CC(=O)Nc2cc3c(cc21)OCO3 (stereo not given),5.1*,-11.1,3.2,-11.5,-3.7,4.7*
O=C(N/N=C/c1ccc[nH]1)c1ccc(O)cc1,5.3*,-3.2,-3.3,-4.8,-3.1,3.6
NS(=O)(=O)c1ccc(-c2ccc(/C=N/NC(=O)c3ccccc3O)o2)cc1,4.9*,-8.0,-1.5,-1.8,-4.7,4.5
CCc1c2c3n4c1CCC[C@@H]4C[C@@H]3O[Si](C(C)C)(C(C)C)OC(C)C2=O (stereo not given in full),x,-7.8,x,-11.5,x,x
Nc1ccc(-c2nc3ncccc3o2)c(Cl)c1,6.0*,-2.3,2.9,-0.6,-10.5,5.2*
Cc1ccc(C(=O)N/N=C/c2ccc(N3CCOCC3)cc2)c(C)c1,5.5*,2.2,-2.6,4.0,-1.6,3.6
CC1(C)CC(=O)C2=C(C1)Nc1ccccc1NC2c1cccnc1 (stereo not given),5.4*,3.6,6.7,-0.7,-12.5,3.9
CC(Nc1cc(N2CCN(S(=O)(=O)N(C)C)CC2)ccc1[N+](=O)[O-])c1ccccc1 (stereo not given),8.5*,-2.0,1.1,-3.1,-4.0,8.0*
CNc1nc(N)c([N+](=O)[O-])c(NCCO)n1,5.0*,-1.6,1.2,3.9,-5.9,4.1
COc1ccccc1NC(=O)c1oc2ccccc2c1NC(=O)c1cc(OC)c(OC)c(OC)c1,1.0,7.1,-0.5,4.8,-2.4,x
Cc1cc(=O)[nH]c(-c2ccccc2)n1,-0.6,0.3,-1.8,5.8,-3.4,x
Cc1occc1-c1nnc(SCC(=O)N2CCN(c3ncccn3)CC2)n1-c1ccccc1,x,-1.6,x,-3.1,x,x
Cc1sc2nc3n(c(=O)c2c1C)CCCS3,1.6,-3.7,-1.3,-3.9,-3.5,x
Cc1ccc(/C=N/NC(=O)c2ccccn2)s1,4.9*,0.0,-2.8,0.8,-2.6,5.2*
CSCc1c(C(=O)N2CCCc3ccccc32)oc2ccccc12,8.4*,-9.8,6.5,-10.9,-3.4,-0.4
COc1ccc(/C=C2\SC(N)=NC2=O)cc1Br,4.7*,-12.1,-2.8,-15.3,-5.8,4.0
O=Cc1c(-c2ccccc2)nc2ccccn12,13.3*,-0.4,-0.3,0.3,-2.1,10.3*
[O-][N+]1=c2ccc(Nc3ccccc3)cc2=NC12CCCCC2,10.8*,-4.4,-2.6,-11.0,0.0,8.6*
CCOc1cc(/C=C2\C(=O)ON=C2c2ccccc2)ccc1OC,-0.4,9.5,-0.6,29.4,-3.5,x
SMILES,MsrA inh,GC-B act,m5-HT2A agonist,GC-A act,bovine MsrA act,MsrA conf
CCN(CC)c1ccc(C(=O)OCC(=O)Nc2ccccc2-c2ccccc2)cc1,5.8*,10.6,2.6,-12.3,-7.6,3.4
CCOC(=O)c1cc2cc3ccccc3cc2[nH]1,0.3,-10.0,1.9,9.0,0.1,x
CC(=O)Nc1ccc(NC(=O)/C=C/c2ccc3c(c2)OCO3)cc1,5.5*,-0.4,2.5,1.3,-4.7,4.3
O=C(O)c1cccc2c1C(=O)c1cc([N+](=O)[O-])cc([N+](=O)[O-])c1-2,5.6*,-4.2,9.7,0.2,-11.6,3.6
C[C@H]1[C@@H](OC(=O)NCc2cccc(Cl)c2)CC[C@@]23CCCN2C(=O)CCC[C@@H]13,x,-9.0,x,-6.5,x,x
Cc1ccc(-c2ccc(/C=N/n3cnnc3)o2)cc1,4.1,-11.9,-2.2,-5.8,-2.1,x
COC(=O)CSc1nn(-c2ccc(F)cc2)c(=S)s1,5.2*,-9.9,-3.9,40.1*,-2.2,2.3
O=C(C1CCCN(S(=O)(=O)c2cccs2)C1)N1CCN(Cc2ccccc2)CC1 (stereo not given),x,6.4,x,3.0,x,x
COC(=O)[C@@]12CCCCC3=C1N(CCC3)C(=O)[C@H]2CC(=O)NCc1cccs1,x,-3.5,x,-1.3,x,x
Cc1ccccc1-c1nc(NCC2CC2)nc2ccsc12,0.7,-5.5,0.4,-2.9,-1.7,x
CC1CCC2(CC1)CCN(CCCOC(=O)Nc1ccc3c(c1)OCO3)C2=O (stereo not given),x,0.1,x,-0.3,x,x
CCN(CC)c1ccc(C=Nc2ccccc2C)c(O)c1,6.5*,-4.1,-0.9,2.8,-3.8,3.2
COC(=O)[C@]12C[C@H](CC(=O)N3CCN(C(=O)c4ccco4)CC3)C(=O)N(Cc3ccc(Cl)cc3Cl)C1=C[C@H](C(C)C)O[C@@H]2C1CC1,x,-11.8,x,-16.2,x,x
CCC(C(=O)Nc1ccccc1N1CCCC1)c1cccc(C)c1 (stereo not given),x,-23.3,x,-10.4,x,x
CCOc1ccc(-n2c(SCC(=O)Nc3ccccc3-c3ccccc3)nnc2-c2ccccc2)cc1,x,-8.8,x,-15.2,x,x
CNS(=O)(=O)c1cccc(C(=O)OCC(=O)c2cc3ccccc3o2)c1,23.8*,1.6,-7.4,3.7,-4.4,18.8*
O=S1(=O)N=C(N(CCO)/N=C/C=C/c2ccccc2)c2ccccc21,8.3*,-1.3,-2.0,-0.3,-7.9,5.7*
CC(C)N(Cc1cn(Cc2ccccc2)nn1)S(=O)(=O)c1ccccc1Br,x,-4.1,x,2.9,x,x
NC(=S)N/N=C/c1ccc(-c2ccccc2)o1,6.7*,-14.5,-6.2,-6.7,-4.6,4.4
CCCSc1nnc(NC(=O)CSc2sc3c(O)cc(=O)[nH]c3c2C#N)s1,0.9,-6.7,-2.9,-2.0,-3.7,x
COc1cc(/C=N/NC(=O)c2ccc3c(c2)OCCO3)cc(Br)c1O,5.2*,-11.7,0.7,-6.3,-4.8,5.3*
COC(=O)c1ccc2nc(-c3ccccc3)c(Cc3cccc(F)c3)n2c1,-0.9,30.8,-0.8,21.3,-1.7,x
